In the library only some 2.4% were active in any assay of this set; here they are far more common.
Pol iota inh = blocks human DNA polymerase iota activity; Potency, µM (doses to about 115 µM), hits mostly inhibitors; AID 588590; Q9UNA4; 390,000 compounds, 1% hits; Pol iota fluorescent replication assay, 10 min
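Pol iota at 10 nM preincubated 15 min with compounds at room temperature; reaction started with fluorescent substrate, 50 nM final. Fluorescence read kinetically at 0 and 10 min; buffer-only wells as negative control.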
Pol kappa inh = inhibitors of human DNA polymerase kappa; AID 588579; Potency, µM (series often up to 107 µM), usual class: inhibitors; Q9UBT6; purified Pol kappa, fluorescent DNA synthesis assay, 10 min; 400,000 compounds, 0.53% hits
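Activity was followed as the change in fluorescence between reads at 0 and 10 min after starting the reaction with 50 nM substrate. Beforehand, 10 nM polymerase had been preincubated with compound for 15 min at room temperature.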
WRN inhibitor = blocks human WRN helicase; WRN helicase unwinding, fluorescent forked duplex, kinetic; Potency, µM (doses to about 114 µM), hits mostly inhibitors; 360,000 compounds, 0.46% hits; further: nearly all actives have a fitted effect of over 55% in size
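Kinetic fluorescence helicase assay: unwinding of a quenched forked DNA duplex (100 nM final) with 2 mM ATP final raises red fluorescence (525/598 nm). Compounds sat 15 min at room temperature with 20 nM WRN beforehand.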
FEN1 inhibitor = human FEN1 inhibition | AID 588795 | Recombinant FEN1 flap cleavage, fluorescence, 15 min | 390,000 compounds, 0.35% hits | Potency, µM (series often up to 114 µM), most hits filed as inhibitors; further: nearly all actives have a fitted effect of over 65% in size
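Read-out was taken twice, immediately and after 15 min, following addition of 50 nM substrate to 10 nM FEN1 that had sat with test compound for 15 min at room temperature. Curves came from a four-parameter Hill model.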
POLH inh = blocks human DNA polymerase eta activity; 390,000 compounds, 1.2% hits; recombinant Pol eta, fluorescent DNA replication assay; Potency, µM (top dose mostly 114 µM), actives largely listed as inhibitors
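Pol eta at 10 nM preincubated with compounds 15 min at room temperature; reaction started with fluorescent substrate (50 nM final) and read kinetically at 0 and 10 min.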
Pol beta inh-1 = DNA polymerase beta (human) inhibition; 340,000 compounds, 1.3% hits; Pol beta primer extension/strand displacement, fluorescence kinetic; P06746; Potency, µM (highest dose often 114 µM), most hits filed as inhibitors
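Curves were derived by four-parameter Hill fits of normalized qHTS data. The kinetic fluorescent primer-extension read was taken at 0 and 10 min after 50 nM substrate, following a 15 min room-temperature preincubation of 10 nM enzyme with compounds.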
Pol beta inh-2 = Inhibitors of human DNA polymerase beta, hit validation; Potency, µM, most hits filed as inhibitors; 250 compounds, 87% hits; shares compounds with Pol beta inh-1; Pol beta primer extension/strand displacement, fluorescence kinetic; calls by dose curve
Klenow inh = counter-screen for DNA polymerase beta inhibitors: Klenow fragment inhibition; shares compounds with Pol beta inh-1; AID 540300; 250 tested, under 10 active; activity change, negative = inhibition, % at 57.1 µM; Klenow exo- polymerase counter-screen, fluorescent DNA substrate
HIV RT inh = inhibits HIV-1 reverse transcriptase in counter-screen; 250 tested, under 10 active; HIV-1 RT polymerase activity, counter-screen; activity % (negative = inhibition, positive = activation), % at 57.1 µM; shares compounds with Pol beta inh-1
POLB inh gel = validation of human DNA polymerase beta inhibitors; shares compounds with Pol beta inh-1; radiolabeled primer extension gel assay, phosphorimager; inhibition, % at 10 µM; 110 compounds, 91% hits; AID 540325;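 active means inhibition at 10 µM of 30% or more; inconclusive means no clear call, values can overlap the other calls; inactive means inhibition at 10 µM under 30%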
POLI cherry-pick = Human Pol iota inhibitor confirmatory assay; 1,500 compounds, 77% hits; AID 720496; Pol iota primer extension, TAMRA/BHQ fluorescence; Potency, µM, usual class: inhibitors; shares compounds with Pol kappa inh
Large screens that a line does not name were inactive (follow-up assays come after a bar, where shown). Unless noted, the call rests on the fitted dose curve; in most records, active means well fitted curve in the direction sought with a large enough effect; inconclusive means small, poorly fitted or top-dose-only effect, or another doubt; inactive means no such curve, though single readings can be large; an effect the other way counts as inactive or inconclusive.

COc1ccccc1NC(=O)c1nc(SCc2ccccc2F)ncc1Cl	none (no result: WRN inhibitor, POLH inh, Pol beta inh-1)
COc1cc(O)c(CCO)c2c1C(=O)C[C@@H](C)O2	none
COc1cc(/C=C(/C#N)c2nc3ccccc3[nH]2)ccc1Oc1ncccc1[N+](=O)[O-]	Pol iota inh inconclusive, WRN inhibitor inconclusive, POLH inh inconclusive, Pol beta inh-1 13µM | Pol beta inh-2 13 | Klenow inh inactive | HIV RT inh inactive | POLI cherry-pick inconclusive
O=C(CSc1ccccc1)Nc1nc2ccccc2[nH]1	none
COc1cc(Cl)c(C)cc1NC(=O)c1cnc2c(-c3cccc(C)c3)c(C)nn2c1C	none (no result: WRN inhibitor)
COc1ccc(/C=N/Nc2snc(SC)c2C#N)cc1OC	Pol iota inh inconclusive, Pol beta inh-1 inconclusive
CC(C)n1c(=S)[nH]c2scc(-c3cccs3)c2c1=O	Pol iota inh 20µM, Pol kappa inh inconclusive, POLH inh 18µM, Pol beta inh-1 7.9µM | Pol beta inh-2 22 | Klenow inh inactive | HIV RT inh inactive | POLB inh gel 98
O=C(Nc1nc(-c2cc3ccccc3oc2=O)cs1)c1ccco1	POLH inh inconclusive, Pol beta inh-1 8.9µM | Pol beta inh-2 20 | Klenow inh inactive | HIV RT inh inactive | POLB inh gel 41 | POLI cherry-pick inconclusive
Cc1nc([N+](=O)[O-])cn1CC(O)c1ccc2c(c1)OCCCO2 (configuration not stated)	none (no result: WRN inhibitor, POLH inh, Pol beta inh-1)
COc1ccc(CN2CC[C@H]3C=CC[C@@H](C(=O)NC4CCCCC4)[C@H]3C2=O)cc1OC	Pol iota inh inconclusive (no result: WRN inhibitor, POLH inh, Pol beta inh-1)
N=C1C(c2nc3ccccc3s2)=C(O)CN1NC(=O)c1c[nH]c2ccccc12	Pol iota inh inconclusive, Pol beta inh-1 13µM | Pol beta inh-2 25 | Klenow inh inactive | HIV RT inh inactive | POLB inh gel 52
CCOC(=O)c1cc(-c2ccc(N3CCOCC3)cc2)nn1-c1ccccc1C(=O)O	Pol iota inh inconclusive, WRN inhibitor inconclusive, POLH inh inconclusive, Pol beta inh-1 13µM | Pol beta inh-2 20 | Klenow inh inactive | HIV RT inh inactive | POLI cherry-pick inconclusive
COc1ccc(NS(=O)(=O)c2ccc(O)c(NC(=O)c3ccc(S(=O)(=O)N4CCCCCC4)cc3)c2)cc1	Pol iota inh inconclusive, POLH inh inconclusive, Pol beta inh-1 13µM | Pol beta inh-2 35 | Klenow inh inactive | HIV RT inh inactive
Cc1cc2oc(=O)cc(-c3cc4ccccc4o3)c2cc1O	Pol kappa inh inconclusive, POLH inh inconclusive, Pol beta inh-1 0.25µM | Pol beta inh-2 16 | Klenow inh inactive | HIV RT inh inactive
C=CCn1c(SCc2cc(=O)n3ccsc3n2)nnc1C1CCCCC1	Pol iota inh 25.1µM, Pol kappa inh inconclusive, POLH inh 79.4µM, Pol beta inh-1 20µM | Pol beta inh-2 inconclusive | Klenow inh inactive | HIV RT inh inactive | POLB inh gel 87.3
NC1=CC(=O)C(=O)c2ccccc21	Pol iota inh inconclusive, POLH inh inconclusive (no result: Pol beta inh-1)
